ChEMBL document CHEMBL3433997, “St. Jude Leishmania screening dataset” (2016)

These compounds were tested against Solute carrier family 2, facilitated glucose transporter member 1 (Homo sapiens) (UniProt P11166) (assay: ST_JUDE_LEISH: Cytotoxicity at 2uM final concentration against transgenic Leishmania Mexicana promastigotes LmGLUT1 that are glucose transport deficient and complemented with the human glucose transporter GLUT1. Activity is measured by DNA content using SYBR green in vitro).
Type: functional

Chain of Solute carrier family 2, facilitated glucose transporter member 1 (Homo sapiens) (P11166 whole entry): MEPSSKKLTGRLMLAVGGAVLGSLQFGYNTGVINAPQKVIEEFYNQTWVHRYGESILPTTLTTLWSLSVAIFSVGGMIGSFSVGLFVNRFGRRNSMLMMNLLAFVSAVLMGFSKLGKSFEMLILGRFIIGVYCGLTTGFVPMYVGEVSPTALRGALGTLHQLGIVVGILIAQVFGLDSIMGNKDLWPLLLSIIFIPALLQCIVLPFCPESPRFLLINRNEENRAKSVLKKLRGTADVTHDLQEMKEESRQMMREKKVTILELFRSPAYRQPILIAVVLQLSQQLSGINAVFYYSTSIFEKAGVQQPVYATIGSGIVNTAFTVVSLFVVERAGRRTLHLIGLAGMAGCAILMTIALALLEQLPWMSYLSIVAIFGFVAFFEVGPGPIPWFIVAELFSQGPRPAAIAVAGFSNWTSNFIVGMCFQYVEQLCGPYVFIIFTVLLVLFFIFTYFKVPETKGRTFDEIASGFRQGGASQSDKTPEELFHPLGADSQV

| Compound | inhibition [%] |
| --- | --- |
| CC(C)N1CCC(N(Cc2ccc(-c3ccc(C(F)(F)F)cc3)cc2)C(=O)Cn2c(SCc3cccc(F)c3F)cc(=O)c3ccccc32)CC1 | -0.18 |
| Cc1nc2nc(N)nc(N)c2c(C)c1Cc1c(Cl)cccc1Cl | 8.8 |
| CC(C)CNCc1cccc(-c2ccc(CN(CCCN3CCN(C)CC3)C(=O)CCC3CCCC3)cc2)c1 | 38.9 |
| COc1ccccc1C1CCN(CCN2CCC(NC(=O)c3ccc(-c4ccc(C#N)cc4)cc3)CC2)CC1 | -0.2 |
| CCn1c(-c2nonc2N)nc2c(-c3cccc(NC(=O)Nc4ccccc4OC)c3)ncc(OCCCN)c21 | 2.94 |
| Cc1[nH]c2c(NCc3ccc(F)cc3)nccc2c1C | 4.48 |
| CNCc1cccc(-c2ccc3ccnc(N)c3c2)c1 | 7.92 |
| C=CCNC(=O)C(C)c1ccc2cc(OC)ccc2c1 (stereo not given) | 0.71 |
| CCC1(CC)N=C(N)N=C(N)C1c1ccc(Cl)c(Cl)c1 (stereo not given) | -0.44 |
| Cc1cc(Nc2cccc(C(F)(F)F)c2)nc(NCc2ccccc2)n1 | 29.6 |
| Cc1nn(-c2ccccc2)c2nc(-c3ccccc3)cc(C(=O)N3CCOCC3)c12 | 1.26 |
| COCCNCc1cccc(-c2ccc3c(Nc4ccc(F)cc4Cl)ccnc3c2)c1 | -1.97 |
| O=C(Nc1ccc2c(c1)CCC2)N[C@H]1CCN(Cc2ccc(OCCCN3CCCCC3)cc2)C1 | 1.25 |
| COc1ccc(O)c(-c2sc(N=C(N)N)nc2-c2ccccc2)c1 | 1.77 |
| Cc1sc(CNCCCNc2cc(=O)c3ccccc3[nH]2)c(C(F)(F)F)c1C | -2.84 |
| NC(=O)c1sc(-n2cnc3ccc(C(=O)NCCN4CCOCC4)cc32)cc1OCc1ccccc1C(F)(F)F | 0.72 |
| CC(C)(C)c1ccc(CNC(=O)c2cc(CNC3CCC(N)CC3)ccc2O)cc1 (stereo not given) | 0.08 |
| Cc1cc(N2CCCCC2)nc2ccc(NC(=O)c3cc(=O)c4ccccc4o3)cc12 | 5.94 |
| CC(C)(C)OC(=O)/C=C(\C(=O)OCc1ccc([N+](=O)[O-])cc1)c1csc(NC(c2ccccc2)(c2ccccc2)c2ccccc2)n1 | 4.04 |
| O=C(c1cc2c(s1)-c1cccc(Cl)c1SC2)N1CCN(c2ccncc2)CC1 | 4.7 |

| Compound | inhibition [%] |
| --- | --- |
| CC(CN)OCn1cnc2c(N)ncnc21 (stereo not given) | 0.4 |
| OC(CNc1cccc(Cl)c1)Cn1c2ccc(Cl)cc2c2cc(Cl)ccc21 (stereo not given) | 3.75 |
| O=C(Nc1ccccc1-c1ccccc1)C1CCCN1C(=O)Nc1ccc(Cl)cc1 (stereo not given) | -0.38 |
| COc1ccc2c(NN=Cc3ccncc3)ccnc2c1 | -0.81 |
| CC(C)(C)c1nn(-c2ccccc2)c2[nH]c(=O)c(CNCc3ccccc3)cc12 | 2.76 |
| COc1ccc2nccc([C@@H](O)CN3CCC(NCCNc4ccccn4)CC3)c2c1 | 8.79 |
| O=C(Nc1cccc(-c2nn3ncccc3c2-c2ccnc(Nc3cccc(C(F)(F)F)c3)n2)c1)c1c(F)cccc1F | 2.16 |
| COC(=O)c1cc(OC)c(OC)cc1NC(=O)NC12CC3CC(CC(C3)C1)C2 | 4.1 |
| Clc1cccc(CNc2nc(NCCc3c[nH]cn3)nc(NC3CCCCC3)n2)c1 | 3.76 |
| CCNc1cc(C(=O)N[C@@H](Cc2ccccc2)[C@H](O)CNC(C)CCCC(C)C)cc(N2CCCS2(=O)=O)c1 (stereo not given in full) | 2.83 |
| Cc1cccc2nc(-c3ccc(-c4cccc(NC(=O)C(C)CN5CCN(C)CC5)c4)s3)[nH]c12 (stereo not given) | 11.7 |
| Cc1cccc2nc(-c3cccc(-c4cccc(NC(=O)CNc5ccc(C(N)=O)cc5)c4)c3)[nH]c12 | 4.73 |
| CCNc1cc(C(=O)N[C@@H](Cc2ccccc2)[C@H](O)CNCc2cccc(OC)c2C)cc(N2CCCCS2(=O)=O)c1 | 1.82 |
| O=[N+]([O-])c1cc(C(c2ccc(O)c([N+](=O)[O-])c2)C(Cl)(Cl)Cl)ccc1O | 9.43 |
| CCCN(CC)CCOC(=O)c1ccccc1 | 8.35 |
| COc1ccc(CNC2Cc3ccccc3C2)cc1-c1ccc(S(=O)(=O)NCCc2ccccn2)s1 | 0.76 |
| Cn1cnc2c(Nc3ccncc3)nc(-c3ccc4c(c3)OCO4)nc21 | 8.06 |
| CC(C)c1ccc(-c2nc3cc(Cl)cnc3[nH]2)cc1 | 3.03 |
| Cc1ccc(Oc2ccccc2NC(=O)CCc2nc3ccccc3c(=O)[nH]2)cc1 | 0.1 |
| CCN1CCN(c2cc(C)c3cc(NC(=O)c4cccc([N+](=O)[O-])c4)ccc3n2)CC1 | -0.98 |

The compounds below were run against Hexose transporter 1 (Plasmodium falciparum) (UniProt O97467) (assay: ST_JUDE_LEISH: Cytotoxicity at 2uM final concentration against transgenic Leishmania Mexicana promastigotes LmPfHT that are glucose transport deficient and complemented with the Plasmodium falciparum hexose transporter. Activity is measured by DNA content using SYBR green in vitro).
Type: functional

| Compound | inhibition [%] |
| --- | --- |
| CC(C)N1CCC(N(Cc2ccc(-c3ccc(C(F)(F)F)cc3)cc2)C(=O)Cn2c(SCc3cccc(F)c3F)cc(=O)c3ccccc32)CC1 | 1.73 |
| Cc1nc2nc(N)nc(N)c2c(C)c1Cc1c(Cl)cccc1Cl | 10.7 |
| CC(C)CNCc1cccc(-c2ccc(CN(CCCN3CCN(C)CC3)C(=O)CCC3CCCC3)cc2)c1 | 56.9 |
| COc1ccccc1C1CCN(CCN2CCC(NC(=O)c3ccc(-c4ccc(C#N)cc4)cc3)CC2)CC1 | 2.09 |
| CCn1c(-c2nonc2N)nc2c(-c3cccc(NC(=O)Nc4ccccc4OC)c3)ncc(OCCCN)c21 | 3.41 |
| Cc1[nH]c2c(NCc3ccc(F)cc3)nccc2c1C | 4.33 |
| CNCc1cccc(-c2ccc3ccnc(N)c3c2)c1 | 10.7 |
| C=CCNC(=O)C(C)c1ccc2cc(OC)ccc2c1 (stereo not given) | 0.77 |
| CCC1(CC)N=C(N)N=C(N)C1c1ccc(Cl)c(Cl)c1 (stereo not given) | 0.07 |
| Cc1cc(Nc2cccc(C(F)(F)F)c2)nc(NCc2ccccc2)n1 | 42.8 |
| Cc1nn(-c2ccccc2)c2nc(-c3ccccc3)cc(C(=O)N3CCOCC3)c12 | 0.16 |
| COCCNCc1cccc(-c2ccc3c(Nc4ccc(F)cc4Cl)ccnc3c2)c1 | 2.48 |
| O=C(Nc1ccc2c(c1)CCC2)N[C@H]1CCN(Cc2ccc(OCCCN3CCCCC3)cc2)C1 | 2.37 |
| COc1ccc(O)c(-c2sc(N=C(N)N)nc2-c2ccccc2)c1 | 2.67 |
| Cc1sc(CNCCCNc2cc(=O)c3ccccc3[nH]2)c(C(F)(F)F)c1C | -0.65 |
| NC(=O)c1sc(-n2cnc3ccc(C(=O)NCCN4CCOCC4)cc32)cc1OCc1ccccc1C(F)(F)F | -0.6 |
| CC(C)(C)c1ccc(CNC(=O)c2cc(CNC3CCC(N)CC3)ccc2O)cc1 (stereo not given) | -1.35 |
| Cc1cc(N2CCCCC2)nc2ccc(NC(=O)c3cc(=O)c4ccccc4o3)cc12 | 7.2 |
| CC(C)(C)OC(=O)/C=C(\C(=O)OCc1ccc([N+](=O)[O-])cc1)c1csc(NC(c2ccccc2)(c2ccccc2)c2ccccc2)n1 | 4.55 |
| O=C(c1cc2c(s1)-c1cccc(Cl)c1SC2)N1CCN(c2ccncc2)CC1 | 3.88 |

| Compound | inhibition [%] |
| --- | --- |
| CC(CN)OCn1cnc2c(N)ncnc21 (stereo not given) | 4.03 |
| OC(CNc1cccc(Cl)c1)Cn1c2ccc(Cl)cc2c2cc(Cl)ccc21 (stereo not given) | 1.59 |
| O=C(Nc1ccccc1-c1ccccc1)C1CCCN1C(=O)Nc1ccc(Cl)cc1 (stereo not given) | -0.89 |
| COc1ccc2c(NN=Cc3ccncc3)ccnc2c1 | -0.51 |
| CC(C)(C)c1nn(-c2ccccc2)c2[nH]c(=O)c(CNCc3ccccc3)cc12 | 2.02 |
| COc1ccc2nccc([C@@H](O)CN3CCC(NCCNc4ccccn4)CC3)c2c1 | 9.69 |
| O=C(Nc1cccc(-c2nn3ncccc3c2-c2ccnc(Nc3cccc(C(F)(F)F)c3)n2)c1)c1c(F)cccc1F | 3.08 |
| COC(=O)c1cc(OC)c(OC)cc1NC(=O)NC12CC3CC(CC(C3)C1)C2 | 2.13 |
| Clc1cccc(CNc2nc(NCCc3c[nH]cn3)nc(NC3CCCCC3)n2)c1 | 3.97 |
| CCNc1cc(C(=O)N[C@@H](Cc2ccccc2)[C@H](O)CNC(C)CCCC(C)C)cc(N2CCCS2(=O)=O)c1 (stereo not given in full) | 1.89 |
| Cc1cccc2nc(-c3ccc(-c4cccc(NC(=O)C(C)CN5CCN(C)CC5)c4)s3)[nH]c12 (stereo not given) | 10.8 |
| Cc1cccc2nc(-c3cccc(-c4cccc(NC(=O)CNc5ccc(C(N)=O)cc5)c4)c3)[nH]c12 | 4.35 |
| CCNc1cc(C(=O)N[C@@H](Cc2ccccc2)[C@H](O)CNCc2cccc(OC)c2C)cc(N2CCCCS2(=O)=O)c1 | 1.66 |
| O=[N+]([O-])c1cc(C(c2ccc(O)c([N+](=O)[O-])c2)C(Cl)(Cl)Cl)ccc1O | 9.85 |
| CCCN(CC)CCOC(=O)c1ccccc1 | 7.44 |
| COc1ccc(CNC2Cc3ccccc3C2)cc1-c1ccc(S(=O)(=O)NCCc2ccccn2)s1 | 0.03 |
| Cn1cnc2c(Nc3ccncc3)nc(-c3ccc4c(c3)OCO4)nc21 | 6.78 |
| CC(C)c1ccc(-c2nc3cc(Cl)cnc3[nH]2)cc1 | 3.85 |
| Cc1ccc(Oc2ccccc2NC(=O)CCc2nc3ccccc3c(=O)[nH]2)cc1 | 0.95 |
| CCN1CCN(c2cc(C)c3cc(NC(=O)c4cccc([N+](=O)[O-])c4)ccc3n2)CC1 | 0.44 |
